PI4K2A block = blocks human PI4K2A kinase activity. Q9BTU6. purified PI4K2A, ADP-Glo luminescence, 1 h; hits give low values. activity change, negative = inhibition, % at 76.9 µM. 420,000 compounds, 0.13% hits. AID 1346378; in the data active = activity change below about -50%; inconclusive = mostly about -30% to -49%;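 also: -100% = wells without enzyme as full effect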
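ADP-Glo luminescence measured ADP generated by PI4K2A enzyme (4 ug/mL before mixing) with 1.2 mM PI substrate (pre-mix) and 300 microM ATP (pre-mix). Tris pH7.5 buffer with MgCl2, Triton X-100; 1 h reaction at ambient temperature.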
Tb PGK inh = blocks T. brucei phosphoglycerate kinase; P07378; PGK/GAPDH coupled, Kinase-Glo luminescence, 60 min; Potency, µM (titrated, usually from 57.5 µM), for inactives: at the top dose activity change, negative = inhibition, hits mostly inhibitors; 380,000 compounds, 0.043% hits; also: potency is read from the fitted curve at half-maximal effect; nearly all actives have a fitted effect of over 60% in size
Target sequence (P07378 whole entry, looked up): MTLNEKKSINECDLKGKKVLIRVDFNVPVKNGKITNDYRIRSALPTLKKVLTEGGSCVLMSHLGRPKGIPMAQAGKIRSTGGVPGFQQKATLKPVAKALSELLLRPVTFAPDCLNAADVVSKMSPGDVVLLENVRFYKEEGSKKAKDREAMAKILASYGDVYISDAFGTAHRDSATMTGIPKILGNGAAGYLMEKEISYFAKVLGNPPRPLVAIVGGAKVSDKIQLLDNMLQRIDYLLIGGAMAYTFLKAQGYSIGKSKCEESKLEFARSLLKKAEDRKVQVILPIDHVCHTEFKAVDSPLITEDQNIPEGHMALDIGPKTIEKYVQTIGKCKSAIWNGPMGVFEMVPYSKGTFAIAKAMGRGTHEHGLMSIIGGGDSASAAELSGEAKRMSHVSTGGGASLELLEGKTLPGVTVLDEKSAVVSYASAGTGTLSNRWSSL
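Recombinant glycosomal PGK reaction used 1,3-bisphosphoglycerate generated in-well by GAPDH (100nM final) in 100mM TEA pH 7.6, 5mM MgCl2, 0.01% Tween-20. After 60 minutes at room temperature, ATP was read by Kinase-Glo Plus luminescence end-point.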
PI5P4K alpha inh = PI5P4K alpha (human) kinase inhibition. PI5P4Kalpha enzyme, ADP-Glo luminescence, 60 min; hits give low values. 330,000 compounds, 1.2% hits. max response, %. P48426; active = max response of -50% or lower; inconclusive = between -30% and -50%; inactive = -30% or higher; also: value at the top dose of about 77 µM
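qHTS, 1536-well: enzyme/substrate mix, compound by pin tool, 5 microM ATP final; RT 60 min; ADP-Glo reagents 1 (45 min) then 2 (30 min); luminescence.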
Pin1 inh = inhibitors of human Pin1 | Q13526 | Pin1 FP peptide displacement, HiFluor488, 10 min | Potency, µM (doses to about 115 µM), without a hit: at the highest dose activity, negative = inhibition, most hits filed as inhibitors | 390,000 compounds, 0.009% hits; active = well fitted inhibition curve with a large enough effect in the polarisation, with a control signal flat, not every such curve was filed as active; inconclusive = small, poorly fitted or top-dose-only effect, or effect the other way, or a change in a side signal; inactive = no such curve, though single readings can be large or run the other way; the % refers to the polarisation; also: potency is read from the fitted curve at half-maximal effect
Target sequence (Q13526 whole entry, looked up): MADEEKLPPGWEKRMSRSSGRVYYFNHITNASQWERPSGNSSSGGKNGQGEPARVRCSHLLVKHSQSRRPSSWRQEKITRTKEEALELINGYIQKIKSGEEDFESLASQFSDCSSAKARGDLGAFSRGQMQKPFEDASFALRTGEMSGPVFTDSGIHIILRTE
Tb PFK inh = T. brucei PFK enzyme inhibition. O15648. T. brucei PFK, ADP-Glo luminescence. Potency, µM (top dose mostly 57.5 µM), without a hit: at the highest dose activity, negative = inhibition, most hits filed as inhibitors. 330,000 compounds, 0.17% hits. AID 485367;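 also: potency is read from the fitted curve at half-maximal effect; 0% = uninhibited 1x PFK enzyme wells and -100% = no-enzyme wells; nearly all actives have a fitted effect of over 60% in size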
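Compounds were pin-transferred as a titration series up to 57 uM into substrate buffer (0.5 mM F6P, 0.1 mM ATP, pH 8.0), then 1.25 nM PFK was added and reactions ran 45 min before ADP-Glo detection.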
ADP-Glo interf = ADP-Glo luciferase interference, PI5P4K counter-screen | 1,100 tested, under 10 active | ADP-Glo detection counter-screen, luciferase luminescence, no enzyme | Potency, µM (highest dose often 76.9 µM), without a hit: top-dose activity change, negative = inhibition, hits mostly inhibitors | shares compounds with PI5P4K alpha inh
An asterisk follows results filed as active; i = inactive; ? = inconclusive; · = no result given. Only a selection was taken, and hits are over-represented in it overall. Unless noted, calls follow the shape of the dose curve; as a rule, active = well fitted curve in the direction sought with a large enough effect; inconclusive = small, poorly fitted or top-dose-only effect, or another doubt; inactive = no such curve, though single readings can be large; an effect the other way counts as inactive or inconclusive. Unless noted, % is scaled to controls: 0 for no effect and ±100 for the full control effect.

SMILES	PI4K2A block	Tb PGK inh	PI5P4K alpha inh	Pin1 inh	Tb PFK inh	ADP-Glo interf
COc1ccc(C2CC(=O)N3CN(c4ccc(C)c(Cl)c4)CSC3=C2C#N)cc1 (stereo not drawn)	-6.3	-6.9%	-69.5*	13.4%	-26.9%	·
O=C(Nc1ccc(N2CCOCC2)cc1)c1ccc2nc(-c3ccco3)c(-c3ccco3)nc2c1	-3.6	-0.3%	·	?	-1.4%	·
C[n+]1c(-c2ccccc2)cc2c(=Cc3ccc([N+](=O)[O-])cc3)c3ccccc3n21	?	-0.2%	?	-5.3%	·	·
COc1cccc(C2c3c(ncn(-c4ccccc4Br)c3=N)Oc3ccc4ccccc4c32)c1 (stereo not drawn)	·	·	·	17.6%	·	·
O=C(Oc1cc2oc(=O)cc(-c3ccccc3)c2cc1Cl)C1CCCCC1	8.0	i	-88.0*	0.1%	0.0%	-7.6%
Cc1nc(CSc2ccc(Cl)cc2)cc(N2CCOCC2)n1	-3.0	-6.1%	5.4	2.4%	-1.5%	·
O=C(COc1ccc(Br)cc1)Nc1ccc(C(=O)Nc2ccccc2C(=O)O)cc1	-4.6	-28.4%	-58.3*	-2.1%	-7.8%	3.7%
O=S(=O)(Nc1ccc(-c2nc3cccnc3s2)cc1)c1ccc(Cl)s1	1.0	-6.9%	-61.7*	11.3%	4.6%	-5.3%
N/C(Cc1ccc([N+](=O)[O-])cc1)=N\OC(=O)COc1cccc2ccccc12	0.1	-0.1%	·	9.0%	0.3%	·
Cn1cc(/C=N/NC(=O)c2cc3cc(Br)ccc3o2)c2ccccc21	1.0	-2.0%	-13.5	28.4%	1.6%	·
CC(=O)Nc1sc2c(c1-c1nc3ccccc3s1)CNCC2	·	·	·	-1.6%	·	·
COc1ccc(NC(=S)Nc2ccccc2)cc1	-1.6	-9.8%	-0.4	-0.4%	-1.1%	·
CC(C)(C)OC(=O)CC(=O)NNC(=O)c1nc2ccccc2[nH]1	·	·	·	-3.2%	·	·
C[C@H]1COC2=C1C(=O)C(=O)c1c2ccc2c1CCCC2(C)C	-26.0	-8.9%	-51.5*	·	-2.8%	·
COc1ccc(/C=C/S(=O)(=O)NC2CCCC2)c(CNC(=O)OC(C)(C)C)c1	-3.8	·	·	·	·	·
Cc1ccc(-c2csc(NS(=O)(=O)c3cccc(F)c3)n2)o1	-2.1	-6.3%	-67.7*	-12.6%	3.3%	1.9%
Cc1ccc(NS(=O)(=O)c2cc3c(cc2-c2ccccc2)NC(=O)CO3)cc1C	·	·	·	22.8%	·	·
NC(=O)c1ccsc1NC(=O)c1ccc([N+](=O)[O-])o1	4.8	-1.5%	-52.1*	-0.7%	-4.7%	-15.3%
CCSc1nc(O)cc(=O)[nH]1	-1.8	5.0%	-2.4	6.2%	-6.2%	·
O=C(c1ccco1)N(CCC(c1ccccc1)c1ccco1)Cc1ccccc1 (stereo not drawn)	-8.7	-8.0%	-59.7*	21.9%	-28.8%	2.1%
C=C[C@@H]1CN2CC[C@@H]1C[C@H]2[C@H](O)c1ccnc2ccc(OC)cc12	4.0	·	·	·	·	·
Cc1sc2ncnc(NC(C)C(=O)O)c2c1C (stereo not drawn)	-0.5	i	·	3.1%	5.5%	-4.7%
O=C(O)/C=C\C(=O)Nc1cc(O)ccc1[N+](=O)[O-]	7.1	2.9%	-74.7*	3.8%	5.4%	·
O=C1NC(=Nc2ccccc2)S/C1=C\c1ccccc1	4.7	-6.5%	-8.2	19.5%	0.5%	·
COc1ccccc1NC(=O)OC1CCC12CCCCC2 (stereo not drawn)	-0.2	·	·	·	·	·
SMILES	PI4K2A block	Tb PGK inh	PI5P4K alpha inh	Pin1 inh	Tb PFK inh	ADP-Glo interf
O=C1CCc2cc(S(=O)(=O)Nc3cccc(F)c3)ccc2N1	·	·	·	4.7%	·	·
COC(=O)/C=C1\SC(=NC(=O)c2ccc(OC)cc2)NC1=O	1.8	9.1%	-0.7	1.2%	0.4%	·
CCOC(=O)C1=C(C)N=c2s/c(=C/c3cccc([N+](=O)[O-])c3O)c(=O)n2C1c1ccc(OC)cc1OC (stereo not drawn)	-17.3	?	-55.4*	?	-2.9%	·
COC(=O)[C@]12C[C@H](CC(=O)N3CCOCC3)C(=O)N(Cc3ccco3)C1=C[C@H](C(C)(C)C)O[C@@H]2C	-1.1	·	·	·	·	·
Oc1cccc(-c2sc3ccccc3c2-c2ccc(OCCN3CCCCC3)cc2)c1	-2.6	·	0.0	·	·	·
O=C(Nc1cccc(C(F)(F)F)c1)OCCCN1CCC2(CCC(c3ccccc3)CC2)C1=O (stereo not drawn)	-6.2	·	·	·	·	·
CN(C(=O)c1ccc(Br)o1)C1CCS(=O)(=O)C1 (stereo not drawn)	-4.4	-9.3%	?	-4.9%	-0.5%	4.4%
COc1cc(F)c(S(=O)(=O)N2CCN(S(=O)(=O)c3ccco3)CC2)c(F)c1	·	·	·	53.3%	·	·
COc1ccc(C2=CC3=C(Br)C(=O)C(C)(OC(=O)c4cccs4)C(=O)C3=CO2)cc1 (stereo not drawn)	-2.0	-29.4%	-70.5*	?	·	2.6%
Cc1ccc(CN2C(=O)N/C(=C\c3ccc(-c4ccc(C(=O)O)cc4C)o3)C2=O)cc1	-0.4	?	-22.6	-8.4%	1.3%	·
O=C(O)c1ccc2c(=O)n3c(nc2c1)/C(=C/c1cccc(Cl)c1Cl)CCCC3	-3.8	1.7%	-73.1*	0.3%	-1.4%	·
Cc1ccc(-c2csc(N3CCN(c4cc5c(cc4Cl)nc(-c4ccncc4)n5CCN4CCCCC4)CC3)n2)cc1	-3.5	-1.0%	-64.0*	26.6%	1.5%	4.7%
COC(=O)CSc1n[nH]c(=S)s1	2.5	i	-21.0	-5.9%	3.9%	·
Clc1cccc(Cl)c1CNc1ccc(N2CCCC2)cc1	-4.9	7.7%	-50.9*	-5.1%	3.5%	-13.5%
COc1ccccc1NS(=O)(=O)c1ccc(C(=O)OCC(=O)NCc2ccco2)cc1	-23.6	-3.4%	-60.4*	-5.6%	-26.0%	-3.6%
O=C(COc1ccc2ccccc2c1)Nc1cccc(C(=O)Nc2ccccc2C(=O)O)c1	-0.2	-8.3%	-74.0*	?	2.3%	1.2%
Cc1nc(CS(=O)(=O)c2ccccc2)cc(N2CCOCC2)n1	-3.1	-4.8%	-56.8*	-7.9%	2.0%	-10.8%
CNC(=O)C1CCN(c2nc(-c3ccc(Br)cc3)cs2)CC1	·	·	·	-5.0%	·	·
CC(=O)Nc1cccc(Oc2ncnc3scc(-c4ccccc4)c23)c1	2.3	6.9%	1.1	?	4.1%	·
CC(C)CSc1nnc(-c2ccco2)n1C	-1.4	·	·	·	·	·
Cc1cccc(C)c1NC(=O)C(c1ccc(C#N)cc1)n1c(=O)c(-c2ccco2)nc2ccccc21 (stereo not drawn)	-8.0	·	-52.8*	·	·	-1.5%
CCOC(=O)C1=NOC(C(=O)NCc2ccccc2)(C(=O)c2ccc(OC)cc2)C1 (stereo not drawn)	-0.4	·	·	·	·	·
